Screens: PubChem, National Center for Advancing Translational Sciences (NCATS)
Sampled rows, rich in hits. Any-hit rate of the full collection: about 12%.
JMJD2A Tudor inh = inhibitors of human JMJD2A Tudor domain; AID 504339; 390,000 compounds, 4.4% hits; AlphaScreen JMJD2A-Tudor / H3K4me3 peptide binding; Potency, µM (series often up to 114 µM), without a hit: at the top dose activity change, negative = inhibition, hits mostly inhibitors; also: % is scaled to controls: 0 for no effect and ±100 for the full control effect; nearly all actives have a fitted effect of over 50% in size
G9a block = inhibitors of human histone lysine methyltransferase G9a | G9a H3K9 monomethylation, AlphaScreen, 2 h | 350,000 compounds, 8.8% hits | Q96KQ7 | AID 504332 | Potency, µM (top dose mostly 102 µM), for inactives: at the top dose activity, negative = inhibition, actives largely listed as inhibitors; also: % is scaled to controls: 0 for no effect and ±100 for the full control effect; nearly all actives have a fitted effect of over 75% in size
Target sequence (Q96KQ7 913-1193 limits assumed): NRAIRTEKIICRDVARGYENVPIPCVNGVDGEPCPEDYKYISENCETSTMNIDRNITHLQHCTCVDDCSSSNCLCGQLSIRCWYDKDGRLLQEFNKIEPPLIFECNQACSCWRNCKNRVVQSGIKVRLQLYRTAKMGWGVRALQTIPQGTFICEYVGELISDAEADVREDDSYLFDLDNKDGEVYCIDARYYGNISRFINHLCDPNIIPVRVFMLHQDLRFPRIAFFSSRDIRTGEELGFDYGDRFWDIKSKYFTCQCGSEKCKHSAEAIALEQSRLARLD
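Readings reflect AlphaScreen signal from monomethyl-H3K9 antibody detection. HMT at 20 nM; substrate b-H3K9 500 nM; cofactor SAM 20 uM; 2 h RT reaction; compounds tested as titrations in qHTS with 15 min preincubation.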
BAZ2B inh = inhibitors of human BAZ2B bromodomain. AlphaScreen BAZ2B-H3K14Ac peptide displacement. Q9UIF8. 360,000 compounds, 4.4% hits. Potency, µM (titrated, usually from 114 µM), for inactives: at the highest dose activity change, negative = inhibition, usual class: inhibitors; also: % is scaled to controls: 0 for no effect and ±100 for the full control effect; nearly all actives have a fitted effect of over 60% in size
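In this displacement format the biotinylated H3(5-23) peptide acetylated at Lys14 serves as ligand at 50 nM, with BAZ2B at 50 nM in PBS pH 7.4 containing 0.01% Tween-20. Donor and acceptor beads are 10 ug/mL final.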
Sfp inh = blocks B. subtilis Sfp PPTase activity. Biochemical Sfp PPTase activity, qHTS. Potency, µM, for inactives: largest response in the series, negative = inhibition, usual class: inhibitors. 310,000 compounds, 3.5% hits;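 also: the enzyme is Sfp with the accession as filed and its product quenches rhodamine fluorescence; 0% = enzyme reaction without inhibitor and -100% = no enzyme wells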
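After 15 min at room temperature with compound, 15 nM Sfp received 5 uM rhodamine-CoA plus 12.5 uM BHQ-2-ybbR (50 mM Hepes pH 7.6, 10 mM MgCl2). Rate came from the fluorescence difference over 30 min, ex 525/em 598 nm.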
HP1b binding inh = blocks HP1-beta chromodomain binding to methylated histone tails; AlphaScreen HP1-beta / biotin-H3K9me3 peptide binding; 390,000 compounds, 0.56% hits; P83916; Potency, µM (highest dose often 114 µM), without a hit: at the top dose activity change, negative = inhibition, usual class: inhibitors; also: nearly all actives have a fitted effect of over 70% in size
Target sequence (P83916 whole entry, looked up): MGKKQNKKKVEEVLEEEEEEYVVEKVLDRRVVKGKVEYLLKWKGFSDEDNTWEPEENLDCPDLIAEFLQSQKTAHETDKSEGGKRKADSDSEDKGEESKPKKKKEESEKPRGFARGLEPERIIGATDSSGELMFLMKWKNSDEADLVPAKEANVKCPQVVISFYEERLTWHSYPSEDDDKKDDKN
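HP1-beta protein (50 nM final) preincubated 30 min at room temperature with biotinylated H3(1-18)K9me3 peptide (50 nM) in PBS pH 7.4, 0.01% Tween-20, then compound added for 30 min. AlphaScreen streptavidin donor/nickel chelate acceptor beads (10 ug/mL final), 30 min dark, luminescence read.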
L3MBTL1 inh = inhibitors of human L3MBTL1; Potency, µM (titrated, usually from 57.1 µM), for the others: top-dose activity, negative = inhibition, actives largely listed as inhibitors; 230,000 compounds, 0.66% hits; Q9Y468; AlphaScreen L3MBTL1–H3K9me1 peptide binding; also: % is scaled to controls: 0 for no effect and ±100 for the full control effect; nearly all actives have a fitted effect of over 60% in size
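Read-out is AlphaScreen signal from streptavidin donor and nickel chelate acceptor beads (10 ug/mL final each) bridging L3MBTL1 (50 nM) and biotinylated K9-monomethylated H3(1-15) peptide (75 nM), after 30 min compound exposure at room temperature.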
The depositor's hits bear a star; ? = inconclusive; . = no result shown; ! = not confirmed by another sample; [ ] = dose if it differs, or a comment. Calls follow the shape of the dose curve; as a rule, active = well fitted curve in the direction sought with a large enough effect; inconclusive = small, poorly fitted or top-dose-only effect, or another doubt; inactive = no such curve, though single readings can be large; an effect the other way counts as inactive or inconclusive. Potency is read from the fitted curve at half-maximal effect.

SMILES	JMJD2A Tudor inh	G9a block	BAZ2B inh	Sfp inh	HP1b binding inh	L3MBTL1 inh
CC(=O)c1c(C)n(Cc2ccccc2)c2ccc(O)cc12	-10%	6%	-34%	3%	35%	3%
Nc1ccc2c(c1)Cc1ccccc1-2	?	?	50µM*	4%	?	-16%
CCC1(C)OC(c2ccccc2)=C/C(=C/C=C2C(=O)NC(=O)NC2=O)O1 (configuration not stated)	?	50µM*	40µM*	-15%	-5%	?
Cc1ccc(NC(=O)COC(=O)CCc2c[nH]c3ccccc23)cc1[N+](=O)[O-]	?	40µM*	?	?	-23%	-25%
CC[C@@]1(O)C(=O)OCc2c1cc1n(c2=O)Cc2cc3ccccc3nc2-1	-17%	45µM*!	-3%	10%	16%	.
N#CC1c2ccccc2-n2nncc2CN1S(=O)(=O)c1cc(Cl)cc(Cl)c1 (configuration not stated)	89µM*	.	.	.	28%	.
CCOC(=O)c1ccc(NC(=O)CSc2cc(=O)n(CC)c3ccccc23)cc1	-3%	?	6%	.	-6%	.
COC[C@]12CN(C=O)C3C4C(OC)C1[C@@]3(C1CC3(O)C(OC)C(O)C4(OC(C)=O)C1C3OC(=O)c1ccccc1)[C@@H](OC)CC2O (some centres not stated)	.	.	.	8%	.	.
CNc1ccc2oc(C[C@@H]3OC4(CC[C@@H]3C)O[C@H](C(C)C(=O)c3ccc[nH]3)[C@H](C)C[C@H]4C)nc2c1C(=O)O (some centres not stated)	.	18µM*	.	17%	.	.
CCN1CCN(c2ccc(N)c(C)c2)CC1	-27%	45µM*	-28%	10%	3%	-11%
COc1cc(CN2C(=O)NC(=O)C3(Cc4cc(C)ccc4N(C)C3)C2=O)cc(OC)c1 (configuration not stated)	-32%	?	-35%	?	23%	.
CN(N)N=Nc1nc2c([nH]1)c(=O)n(C)c(=O)n2C	79µM*	2.2µM*	-18%	18µM*	17%	2%
COc1ccc2c(c1)CCC1C2CC[C@@]2(C)C1CC[C@@H]2NCCCCCCN1C(=O)C=CC1=O (some centres not stated)	.	2.5µM*	.	.	.	.
C[C@H](N)[C@@H](O)c1ccccc1	.	28%[21.5 µM]	.	-5%	.	.
O=C1NC(=S)N(c2ccccc2)C(=O)C1C(c1ccncc1)C1C(=O)NC(=S)N(c2ccccc2)C1=O (configuration not stated)	-25%	45µM*	-28%	?	29%	5%
Nc1cccc(N=Cc2c(O)n(Cc3ccc(F)cc3)c(=O)[nH]c2=O)c1	-17%	13µM*	1%	1%	7%	19%[11.4 µM]
COc1cc([C@@H]2c3cc4c(cc3[C@H](O)[C@H]3COC(=O)[C@@H]23)OCO4)cc(OC)c1OC	-18%	.	.	.	72%	.
C/C1=C\[C@@H](C)C/C=C/[C@H]2[C@@H]3O[C@]3(C)[C@@H](C)[C@H]3[C@H](Cc4c[nH]c5ccccc45)NC(=O)[C@]32C(=O)/C=C/C(=O)[C@@H]1O	-24%	-21%[59 µM]	?	13µM*	22%	?
C[C@](N)(CCP(=O)(O)O)C(=O)O	4µM*	14µM*!	?	-20%	-15%	2%
CC(=O)OCC1=C(C(=O)O)N2C(=O)C(NC(=O)CCCC(N)C(=O)O)C2SC1 (configuration not stated)	.	8%[2.33 µM]	.	-11%	.	.
COCC(C)OC(=O)c1c(N)n(Cc2ccco2)c2nc3ccccc3nc12 (configuration not stated)	-3%	-16%[59 µM]	-2%	32µM*	62%	.
CN1C2CCCC1CC(=O)C2	.	.	.	5%	.	.
CCOC(=O)c1ccc(N=C(C)c2c(O)[nH]c(=O)[nH]c2=O)cc1	-10%	.	-11%	-24%	12%	-2%
CCOC(=O)c1ccc(N2C(=O)CC(N3CC=C(c4ccc(F)cc4)CC3)C2=O)cc1 (configuration not stated)	-34%	3.2µM*	8%	32µM*	1%	?
Cc1ccccc1-c1cncnc1NCCc1cnc[nH]1	.	.	.	9%	.	.
SMILES	JMJD2A Tudor inh	G9a block	BAZ2B inh	Sfp inh	HP1b binding inh	L3MBTL1 inh
CCOc1cc(CNCCc2c[nH]c3ccccc23)cc(Cl)c1OCC	?	?	?	-7%	-15%	-11%
Cc1ccc(NC(=O)Nc2cc3c(cc2N2CCCCC2)n(C)c(=O)n3C)cc1Cl	?	?	?	.	2%	.
CCOC(=O)c1cc(CC)sc1/N=C/C1C(=O)NC(=S)NC1=O	-14%	45µM*	.	18µM*	9%	.
CC(C)CC1C(=O)N2CCC[C@H]2[C@]2(O)O[C@](NC(=O)[C@@H]3C=C4c5cccc6[nH]c(Br)c(c56)C[C@H]4N(C)C3)(C(C)C)C(=O)N12 (some centres not stated)	?	.	.	.	2%	.
C/C=C1\C[N@@+]2(C)CC[C@@]34C(=C(C=O)[C@H]1C[C@H]32)Nc1ccccc14	.	?	.	35µM*	.	.
CCCCC12CN3CC(C)(CN(C1)C3c1ccccn1)C2=O (configuration not stated)	25µM*	0.63µM*	8.9µM*	.	11%	.
O=C1NC(=S)NC(=O)C1C/C=C/c1ccccc1	79µM*	7.9µM*	1%	45µM*	-22%	.
CC[C@@H](CO)Nc1nc(NCc2ccccc2)c2ncn(C(C)C)c2n1	.	-8%[59 µM]	.	.	.	.
Cc1cc(-n2c(/C=C/c3cccs3)nc3ccccc3c2=O)ccc1Br	?	-31%[59 µM]	?	.	8%	.
O=C(c1ccc(CNS(=O)(=O)c2ccccc2)cc1)N1CCC2(CC1)OCCO2	?	35µM*	?	-15%	-2%	-9%
CCCC[C@@H](C)[C@@H](OC(=O)C[C@@H](CC(=O)O)C(=O)O)[C@H](C[C@@H](C)CCCCCC[C@@H](O)C[C@H](O)[C@H](C)N)OC(=O)C[C@@H](CC(=O)O)C(=O)O	.	.	.	14%	.	.
Oc1ccc2c(c1)[C@@]13CCCCC1[C@@H](C2)N(CC1CCC1)CC3 (some centres not stated)	.	.	.	7%	.	.
CO[C@H]1C=C2CCN(C)[C@@H]2[C@@H]2c3cc4c(cc3C(=O)O[C@H]21)OCO4	.	2%[21.5 µM]	.	9%	.	.
CCCCn1c(NC(=O)c2ccco2)c(C(=O)OCC)c2nc3ccccc3nc21	-17%	?	9%	50µM*	55%	-6%
